What all share (type): functional
In assay [1] the target is Solute carrier family 2, facilitated glucose transporter member 1 (Homo sapiens) (UniProt P11166). Kind of assay: ST_JUDE_LEISH: Cytotoxicity at 2uM final concentration against transgenic Leishmania Mexicana promastigotes LmGLUT1 that are glucose transport deficient and complemented with the human glucose transporter GLUT1. Activity is measured by DNA content using SYBR green in vitro.

Assay [2] addresses Hexose transporter 1 (Plasmodium falciparum) (UniProt O97467). The assay is described as follows: ST_JUDE_LEISH: Cytotoxicity at 2uM final concentration against transgenic Leishmania Mexicana promastigotes LmPfHT that are glucose transport deficient and complemented with the Plasmodium falciparum hexose transporter. Activity is measured by DNA content using SYBR green in vitro.

The target in assay [3] is Glucose transporter (Leishmania mexicana) (UniProt O61059). The assay is described as follows: ST_JUDE_LEISH: Cytotoxicity at 2uM final concentration against transgenic Leishmania Mexicana promastigotes LmGT2 that are glucose transport deficient and complemented with the L. Mexicana glucose transporter 2. Activity is measured by DNA content using SYBR green in vitro.

Solute carrier family 2, facilitated glucose transporter member 1 (Homo sapiens), sequence (P11166 whole entry): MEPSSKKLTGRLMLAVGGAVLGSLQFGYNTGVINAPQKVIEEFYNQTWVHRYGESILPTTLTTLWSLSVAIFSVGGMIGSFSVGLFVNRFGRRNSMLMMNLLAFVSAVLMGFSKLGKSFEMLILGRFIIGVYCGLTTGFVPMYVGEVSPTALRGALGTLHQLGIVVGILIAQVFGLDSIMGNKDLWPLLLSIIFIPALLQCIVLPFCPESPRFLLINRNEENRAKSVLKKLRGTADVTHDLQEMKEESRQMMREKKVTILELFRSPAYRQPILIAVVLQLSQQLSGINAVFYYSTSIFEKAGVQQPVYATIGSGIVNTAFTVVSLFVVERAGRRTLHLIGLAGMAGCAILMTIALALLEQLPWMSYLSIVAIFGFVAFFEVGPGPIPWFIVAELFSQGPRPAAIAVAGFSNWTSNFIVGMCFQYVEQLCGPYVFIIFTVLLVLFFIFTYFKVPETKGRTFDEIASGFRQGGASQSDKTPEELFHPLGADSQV

As a reminder, the inhibition is the drop in the measured response relative to a control, in per cent. In the case of `COc1ccc2[nH]cc(C3=CCN(CC4CC4C(=O)c4ccccc4)CC3)c2n1` (stereo unspecified), the inhibition in assay [1] amounted to 12.6%; in assay [2], 14.6%; in assay [3], 11.3%.

`CN(C)c1cccc(CCNCCc2c[nH]c3ccc(Cl)cc23)c1`: the inhibition in assay [1] was -1.51%; in assay [2], 4.45%; in assay [3], 1.58%.

Turning to `COC(=O)c1ccc(CC(C)NCC(O)c2cccc(SC(F)(F)F)c2)cc1` (stereo unspecified), the inhibition in assay [1] was 2.85%; in assay [2], 4.05%; in assay [3], 4.01%.

`CC[C@H]1CN2CC[C@H]1C[C@H]2C(O)c1cc(OC)nc2ccccc12` (stereo partly specified): the inhibition is -0.41% in assay [1], 0.13% in assay [2] and -0.23% in assay [3].

On to `CCCc1c(C(=O)NC2CCC(CN3CCC(c4c[nH]c5ccccc45)CC3)CC2)cnn1-c1ccc(Cl)cc1` (stereo unspecified), for which the values for the inhibition in assay [1], in assay [2] and in assay [3] were -0.47%, -1.46% and -1.49%, respectively.

For `C=C[C@H]1CN2CC[C@H]1C[C@H]2[C@H](O)c1ccnc2ccccc12`, the inhibition in assay [1] worked out at 0.68%; in assay [2] it was 1.87%; in assay [3], 1.5%.

`OC1(c2ccc(Cl)c(C(F)(F)F)c2)CCN(CCOC2c3ccccc3CSc3ccc(Cl)cc32)CC1` (stereo unspecified): the inhibition in assay [1] was 2.52%; in assay [2] it was 1.04%; in assay [3], 2.27%.

Consider `COC(=O)c1ccc(CC(C)NCC(O)c2cccc(Cl)c2Cl)cc1` (stereo unspecified), for which the inhibition was 3.29% in assay [1], 2.6% in assay [2] and 3.04% in assay [3].

Regarding `C[C@@H](CC1CCCCC1)NCc1ccccc1O`, the inhibition was 4.7% in assay [1], 11.1% in assay [2] and 3.31% in assay [3].

In the case of `CC[C@H]1CN2CC[C@H]1C[C@H]2[C@H](O)c1cc(-c2ccccc2C(F)(F)F)nc2ccc(OC)cc12`, the figures for the inhibition in assay [1], in assay [2] and in assay [3] were 0.61%, 1.6% and -1.22%, respectively.

On to `O=C(COc1ccc(Cl)cc1)N1CCC(CN2CCC(c3c[nH]c4ccccc34)CC2)CC1`, for which the inhibition was -2.1% in assay [1], -1.7% in assay [2] and -4.27% in assay [3].

With `O=C(c1ccccc1)C1CC1CN1CC=C(c2c[nH]c3ccccc23)CC1` (stereo unspecified), the results for the inhibition in assay [1], in assay [2] and in assay [3] were 2.08%, 0.92% and 8.35%, respectively.

For the compound `CCN(CC)CCN1C(=O)C(O)(c2ccccc2Cl)c2c1cc(C#N)cc2C(F)(F)F` (stereo unspecified), the inhibition in assay [1] is 2.9%; in assay [2] it was 2.02%; in assay [3], 4.08%.

`Cc1[nH]c2cc(Cl)ccc2c1C1=CCN(CCCCC2(C)C(=O)Nc3ccccc32)CC1` (stereo unspecified): the inhibition in assay [1] is 2.01%; in assay [2] it was 0.91%; in assay [3] it was 1.15%.

For the compound `Cn1nc(C(F)(F)F)cc1-c1ccc(C(=O)NC2CCC(CN3CCC(c4c[nH]c5ccccc45)CC3)CC2)s1` (stereo unspecified), the inhibition was 6.48% in assay [1], 4.44% in assay [2] and 2.24% in assay [3].

As to `O=C(C=Cc1ccccc1O)N1CCC(CN2CCC(c3c[nH]c4ccccc34)CC2)CC1`, the inhibition stood at 2.59% in assay [1], 2.2% in assay [2] and 2.49% in assay [3].

In the case of `Cc1ccc(C)c(N2CCN(Cc3ccccc3O)CC2)c1`, the inhibition is 0.11% in assay [1], 1.02% in assay [2] and 2.41% in assay [3].

Consider `O=C(NC1CCC(CN2CCC(c3c[nH]c4ccccc34)CC2)CC1)c1cc2cccc([N+](=O)[O-])c2[nH]1` (stereo unspecified), for which the inhibition is -2.16% in assay [1], 2.66% in assay [2] and -0.94% in assay [3].

`C#CCN1CCC2=C(C1)c1c(O)cc(C(C)CCCc3ccc(F)cc3)cc1OC2(C)C` (stereo unspecified): the inhibition is 1.13% in assay [1], 0.61% in assay [2] and 0.09% in assay [3].

As to `COC(=O)/C=C/C(=O)N[C@@H]1CC[C@@]2(O)[C@H]3Cc4ccc(O)c5c4[C@@]2(CCN3CC2CC2)[C@H]1O5`, the inhibition in assay [1] came to 4.79%; in assay [2], 5.03%; in assay [3], 6.57%.

As for `CC(=O)C1(c2ccccc2)CCN(CCC2(c3ccc(Cl)c(Cl)c3)CN(C(=O)C3CCCCC3)CCO2)CC1` (stereo unspecified), the inhibition in assay [1] came to 4.85%; in assay [2], 2.27%; in assay [3] it was 3.92%.

On to `COc1ccc(F)cc1-c1csc(N(c2ccc(F)cc2)C2CCNCC2)n1`, for which the inhibition in assay [1] worked out at 1.56%; in assay [2], 0.21%; in assay [3], 0.05%.

As for `CC(=O)C1(c2ccccc2)CCN(CCC(NC(=O)c2cc(C(F)(F)F)cc(C(F)(F)F)c2)c2ccc(Cl)c(Cl)c2)CC1` (stereo unspecified), the inhibition in assay [1] is -0.39%; in assay [2], 0.71%; in assay [3], 5.98%.

As for `COCCNCc1ccc(-c2cccc(CN(C(=O)CCC3CCCC3)C3CCN(Cc4ccccc4)CC3)c2)cc1`, the inhibition in assay [1] was -4.16%; in assay [2] it was 1.28%; in assay [3], -1.05%.

As to `O=C(Nc1ccc(Oc2ccccc2)cc1)N1CCC(CN2CCC(c3c[nH]c4ccccc34)CC2)CC1`, the values for the inhibition in assay [1], in assay [2] and in assay [3] were 1.64%, 2.58% and -1.12%, respectively.

Take `COc1cccc(C(=O)C2CC2CN2CC=C(c3c(C)[nH]c4ccccc34)CC2)c1` (stereo unspecified): the inhibition in assay [1] is 1.94%; in assay [2], -3.97%; in assay [3], 4.19%.

For the compound `COc1ccc(C(=O)C2CC2CN2CC=C(c3c[nH]c4cccc(Br)c34)CC2)cc1` (stereo unspecified), the values for the inhibition in assay [1], in assay [2] and in assay [3] were 4.26%, 2.54% and 2.11%, respectively.

For the compound `COC(=O)c1ccc(CC(C)NCC(O)c2cccc(C(F)(F)F)c2)c(OC)c1` (stereo unspecified), the inhibition in assay [1] turned out to be 6.43%; in assay [2], 5.12%; in assay [3], 5.25%.

As to `CC(Cc1ccc(OCCCCOc2ccccc2)cc1)NCCc1ccccc1Cl` (stereo unspecified), the figures for the inhibition in assay [1], in assay [2] and in assay [3] were 15%, 19.8% and 7.82%, respectively.

With `CN1C2CCC1c1cc(NC(=O)c3cc(-c4ccc(Cl)cc4)cs3)ccc12` (stereo unspecified), the values for the inhibition in assay [1], in assay [2] and in assay [3] were 8.89%, 9.62% and 8.52%, respectively.

Regarding `CC[C@@]1(O)C(=O)OCc2c1cc1n(c2=O)Cc2c-1nc1cc3c(cc1c2CN1CCOCC1)OCO3`, the inhibition in assay [1] was 51.3%; in assay [2], 76.7%; in assay [3], 71.6%.

For `COC(=O)c1ccc(CC(C)NCC(O)c2cccc(C(F)(F)F)c2)c(Cl)c1` (stereo unspecified), the results for the inhibition in assay [1], in assay [2] and in assay [3] were 2.55%, 2.18% and 3.39%, respectively.

For the origin of these results see ChEMBL document CHEMBL3433997, “St. Jude Leishmania screening dataset” (2016).
